# Source: the supplement of paper PMC5499739
# Over roughly 16,000 sequences, “Z-score” has its median near -0.37; the highest 2% begin near 3.1. The sample as a whole holds a higher share of the highest values than the screen did.
# Test system: RBM10 RRM1-ZnF-RRM2 (GST-tagged construct)
# Assay: RNAcompete 7-mer binding Z-score; higher = stronger binding preference
# How it was run: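 Each heptamer motif was given a one-sided Z-score for enrichment across the probes that contained it. GST-tagged RBM10 constructs (20 pmol) were combined with 1.5 nmol of a designed pool of 241 399 RNAs of up to 41 nt, transcribed from microarray-derived DNA templates. Binding took place in 1 ml Hepes pH 7.8 buffer containing KCl, NaCl, glycerol, DTT, BSA and glutathione Sepharose beads for 30 min at 4°C. After four 2-min washes at 4°C, bound RNA was identified by microarray hybridisation.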
row,Sequence,RNAcompete 7-mer binding Z-score
1,UACCUGC,-0.887
2,CGCACCC,-0.748
3,UCCCGUU,-0.799
4,GGGCUGC,1.14
5,AUGUGGC,0.84
6,UUGGGAG,2.51
7,UGGCGGU,1.54
8,UAGAGGU,1.68
9,AUGGGUA,3.71
10,UGGUGGC,1.72
11,AACUCGU,-0.861
12,GAGUAGG,3.6
13,AGAACAU,-0.398
14,AGUGGGC,2.96
15,AAUAGAG,0.742
16,AACCUAA,-0.734
17,UAAGGAA,1.66
18,CGCAAAG,-0.22
19,UCUUAUU,-0.803
20,GGGAACA,3.06
21,ACGUAAU,-0.417
22,GAAUGGU,2.65
23,GGGAGGA,3.24
24,UGGUAGA,1.89
25,GGGAAGA,3.65

row,Sequence,RNAcompete 7-mer binding Z-score
1,AGGGGAC,1.97
2,GGGGGAU,2.89
3,ACGUUUC,-0.912
4,AGCAGGU,1.74
5,GCCUACC,-0.726
6,ACGAGGG,3.71
7,UGUAGCC,-0.624
8,UAAGGUA,1.39
9,CUUCUCA,-0.981
10,CCGUUGG,0.228
11,UAAAGGG,2.65
12,CUUUUGA,-0.755
13,GGGAGGC,3.2
14,GAUCGUU,-0.464
15,CAACUAC,-0.628
16,UAAUAGG,0.742
17,GGGGAAG,3.91
18,AACGGGA,3.38
19,AUAAGGA,2.16
20,AAGAGGU,1.66
21,CCCCUCG,-0.573
22,AAGGAAC,2.66
23,CGUAUGU,-0.337
24,GCAGCCC,-0.497
25,GUCGAGG,1.9

row,Sequence,RNAcompete 7-mer binding Z-score
1,GUCCAAA,-0.424
2,AUCUACU,-0.806
3,GUGGUAU,1.08
4,CAAAUAG,-0.144
5,GAGUGGU,2.52
6,AUUCCCC,-0.613
7,UAUGAAC,-0.195
8,AUGGCGU,0.705
9,GAUGGGU,3.01
10,GAAUGGC,1.68
11,CAUGUGU,-0.151
12,UAGGGUA,4.16
13,UAGACGC,-0.333
14,GGGUGAC,2.92
15,GUUGGGA,3.05
16,UUCCGUC,-0.726
17,UUUGGGG,2.13
18,GGCGGCA,1.12
19,ACUAGAA,-0.187
20,UCGGCCG,-0.795
21,AAAUGUA,0.0859
22,GAAAAUG,1.46
23,UCGCGUU,-0.602
24,UGGGCGG,3.38
25,UUGGGCG,2.45

row,Sequence,RNAcompete 7-mer binding Z-score
1,CGGUGGU,1.62
2,UGGAAGG,3.68
3,GGGAAAA,3.43
4,GAGGGAC,2.02
5,CCACGAA,-0.544
6,UGGGGAC,2.28
7,GUUCUCU,-0.788
8,AGGGGGU,3.03
9,GGAUCAA,1.19
10,AAUAGGU,1.27
11,CUUAGCU,-0.832
12,CUGAGGG,1.53
13,UUUGCAA,-0.602
14,GAGAAGA,1.04
15,GGCUUCA,-0.428
16,GGGGUAU,2.98
17,UGGGGGU,3.25
18,GAAUCUG,-0.632
19,CAAGGUG,2.13
20,AGGUAGC,0.862
21,GCGUAGG,2.21
22,AAGGUAU,2.03
23,GUGGCCA,0.403
24,CAAUGGU,1.25
25,AAAGGUG,3.5

row,Sequence,RNAcompete 7-mer binding Z-score
1,GGAGGGA,3.6
2,GACUUCA,-0.672
3,AUGGAGA,2.59
4,CCCCAAU,-0.755
5,GGAGGGC,3.27
6,GCUUUAA,-0.726
7,AGGGGUA,3.66
8,CCGGGGA,1.12
9,UGGCUAU,-0.00148
10,CAAGGAA,1.77
11,AACAGGC,1.62
12,CGGUAGG,2.15
13,AUAGAGG,1.79
14,AUUAUCG,-0.402
15,AUGGGAA,4.29
16,GUGGAAU,2.34
17,CGGUAGU,0.37
18,CUAAUGC,-0.795
19,GGGAGUG,3.84
20,UCAAGCU,-0.621
21,AUUGGUG,1.84
22,GGGGGGG,2.58
23,GAGGGGA,3.29
24,UAGAAGU,0.319
25,CCCUCAG,-0.81

row,Sequence,RNAcompete 7-mer binding Z-score
1,AGUGGGA,4.3
2,UGCGCUG,-0.103
3,AGGGGUG,3.14
4,AGUAGGA,3.08
5,UUGGGAU,1.9
6,GAUACUG,-0.118
7,AGGAAUG,2.07
8,GUACCCC,-0.242
9,GGCUAAA,0.661
10,GGUAGGC,2.65
11,CAAUAGG,1.3
12,AGAAAAU,0.0859
13,CCGGUGC,-0.136
14,CGUGCGA,-0.209
15,CUUACAA,-0.785
16,AAGGGUA,4.27
17,AAAGCCU,-0.734
18,UGAAGGG,3.56
19,AGGGAUA,4.38
20,CGAUAUC,-0.5
21,AUGUGGG,3.6
22,UGGGGUC,2.62
23,AGGCCCG,-0.759
24,AUAAUCU,-0.65
25,CCGCAUA,-0.817

row,Sequence,RNAcompete 7-mer binding Z-score
1,GGGGGAG,2.6
2,AGGGUUA,3.86
3,GAUCGCG,-0.0925
4,UGGAUGA,1.82
5,GAAGGAC,2.8
6,GGCCGUA,0.0786
7,AAGGGAG,4.04
8,CGAGGGC,1.41
9,AGAGGGU,2.21
10,GGAUGGU,3.73
11,UGGUGGU,2.37
12,GUAGGGC,2.85
13,GACGGGA,2.3
14,AUAGAGA,0.501
15,CAUGGAA,1.36
16,CGAGGGU,3.55
17,UGGUUGA,1.31
18,AGUGGAA,3.21
19,CUAGACA,-0.621
20,UGCGACG,0.13
21,GGAGCGA,2.9
22,GAUAUAG,0.734
23,UUUGGAU,-0.125
24,CUAGGGU,2
25,GGGGAUC,2.27

row,Sequence,RNAcompete 7-mer binding Z-score
1,GGUGGCA,2.34
2,CUAGUGC,-0.486
3,UGAAUGG,2.22
4,UCGGGUA,1.57
5,GGAGGUG,3.64
6,GGACGGG,4.18
7,GCGGGUA,2.5
8,UGAGGCU,0.315
9,AAGGGGA,4.44
10,CGGGGAG,2.54
11,CACUUCC,-0.868
12,UGAAGAU,-0.00877
13,GAGGAUG,2.57
14,AUGAGGC,1.35
15,UAAGGGG,3.11
16,AUCUGAA,-0.643
17,CGAUUAA,-0.493
18,CGGUGGA,2.27
19,AGGGUAU,3.41
20,GACGGGU,2.37
21,GGGAAGU,2.76
22,AGUGGAU,2.33
23,CAUGGCC,-0.344
24,ACAUAUC,-0.526
25,AGAGGCA,0.421

row,Sequence,RNAcompete 7-mer binding Z-score
1,GGCUUGU,-0.318
2,UACCGAA,-0.428
3,GCGGGGA,3.23
4,AAUGGCG,2.02
5,GGGGGGA,2.69
6,GGGAGGG,4.06
7,GGGGAAU,3.13
8,GCUUAAG,-0.439
9,CUUAAUC,-0.905
10,UGGGUUA,2.83
11,GCCAUCG,-0.646
12,GAGGGCU,1.27
13,AUGGUGG,3.33
14,GCGCUGU,-0.191
15,CUAACGA,-0.566
16,CGGUGAA,0.723
17,UCGUGGG,2.23
18,UAGAUGG,2.16
19,GCAGGAA,2.07
20,CAGGGUU,2.05
21,AGGUAUG,1.95
22,CUAUCGA,-0.781
23,GAGGAUA,2
24,UCUUUUG,-0.632
25,UGUAGAU,0.235

row,Sequence,RNAcompete 7-mer binding Z-score
1,CUGAUAA,-0.566
2,CGCAAGG,0.341
3,GGUUGGU,1.94
4,UGUAGAG,0.978
5,GCGUGGG,3.66
6,CGUAAUC,-0.511
7,AGGAGGG,3.31
8,AGGGACU,1.09
9,UUACUGC,-0.799
10,AUAGGGG,4.15
11,UUGAGCA,-0.165
12,GUCGCGU,-0.0124
13,AAGUUGC,-0.293
14,AGGGAGG,3.18
15,AGAGCGA,0.581
16,GUGGGGA,4.25
17,AGGCCUC,-0.828
18,UGAGGAG,1.94
19,UAAGGUG,2.07
20,CGGAAUA,0.65
21,GGACAGG,3.23
22,GGGGGUG,3.43
23,CAUGGGA,2.16
24,CUGGGUG,1.82
25,ACCCAGG,-0.173

row,Sequence,RNAcompete 7-mer binding Z-score
1,GUUGCCU,-0.613
2,UUGAGGC,0.341
3,AUAAGAA,0.177
4,GUGGGCG,3.37
5,AGUCUGU,-0.482
6,GGGAGCG,3.23
7,UGGAGAG,2.12
8,AUAUACC,-0.628
9,CGAAGGA,1.62
10,CGGGAAU,1.31
11,CGGUUGG,1.91
12,CGAAGGG,2.68
13,CAGGGAA,3.07
14,AGGGGCG,2.07
15,GGAGUGA,2.63
16,UAGGGUU,3.14
17,UCGAAAG,-0.00148
18,UCCAUUU,-0.872
19,GCGAGGG,3.86
20,CAGGAGA,2.02
21,AGAGUGG,2.77
22,GAAGGUC,1.25
23,CGUGGAA,1.29
24,GGGUGGU,4.19
25,GUGAAGG,3.69

row,Sequence,RNAcompete 7-mer binding Z-score
1,AAGGUAA,3.65
2,UCGGGAA,1.4
3,AGAAGGC,1.17
4,GGAUGGA,3.36
5,AAAAGGA,3.25
6,GAUCCAG,0.0641
7,AGAUGGA,2.92
8,AGUAUGC,0.0204
9,UGCGUGA,0.381
10,AGUAAGA,0.541
11,AAGAAGU,0.818
12,GUUACUC,-0.581
13,ACACCCU,-0.941
14,UGGUGAA,1.22
15,GUGGGAC,2.4
16,GAGGAAG,3.52
17,GGGGGUA,3.52
18,UGGGUAC,2.59
19,UAUAGGG,2.76
20,UGAGAGG,1.8
21,GAGUGUU,0.432
22,GAACGGG,4.29
23,AAUGGGG,4.38
24,CCACGCA,-0.664
25,AGGGAUC,1.32

row,Sequence,RNAcompete 7-mer binding Z-score
1,UCGGGUC,0.512
2,CUGGGGA,1.32
3,AGGUGAU,1.62
4,GCAGGGC,1.51
5,GGAGGUA,3.82
6,GACGAGA,0.691
7,CGAGGUU,0.727
8,CGAGGCU,0.217
9,AACGGGU,3.25
10,GACUCCA,-0.704
11,CGGGAAG,2.07
12,GCUGGGA,1.69
13,GUGGUGC,1.68
14,UCAGCUU,-0.905
15,CGGUAAG,1.52
16,GGUGGUG,3.25
17,UGUGGAA,1.47
18,UCGGAAC,0.0532
19,UGGCUUU,-0.464
20,GGGGUAA,3.5
21,GGGGGCG,2.58
22,CCCAAUA,-0.759
23,GCUAAUA,-0.282
24,AAGGUUU,2.37
25,AGAUGCU,-0.777

row,Sequence,RNAcompete 7-mer binding Z-score
1,GAUGAGU,1.01
2,UGGUGAU,0.727
3,ACGACGA,-0.384
4,UUAGGGG,2.07
5,UGGAUGC,0.778
6,GCGGGGG,3.51
7,UACCCCG,-0.551
8,UGGGGGC,3.18
9,GUGGGAA,3.49
10,AGGUUUC,0.184
11,UAGUGGA,1.52
12,GUAAGGG,3.65
13,CGUAAGG,0.844
14,GAGGGCA,1.99
15,CUGGGGG,1.81
16,UUGAGGA,1.04
17,GGAGGGU,3.8
18,GAUUGCC,-0.672
19,CUCGAAA,-0.493
20,AGAAUGG,3.51
21,UCGGGGU,1.76
22,GCUGCGG,1.05
23,GAUAGGG,4.38
24,GUAGGAG,3.78
25,ACUCACG,-0.708

row,Sequence,RNAcompete 7-mer binding Z-score
1,UUAGUAA,-0.355
2,UCGUGCG,-0.027
3,CGAUCUG,-0.795
4,CUUUCCG,-0.777
5,ACGGUAC,0.472
6,GAACGGC,0.84
7,CGGAAGG,2.53
8,CUCCUAU,-0.956
9,GGUGGGA,3.75
10,UAUGGGU,2.81
11,UGGAAAG,2.78
12,AGGGUAG,3.71
